In the library only some 4.7% were active in any assay of this set; here they are far more common.
D1 antag: Antagonist of Human D 1 Dopamine Receptor: qHTS | hit rate 3.2% among 360,000 | HEK293 TREx D1 cells, calcium flux, dopamine EC80; active compounds read low | D(1A) dopamine receptor (Homo sapiens), P21728 | activity change, negative = inhibition, % at 10 µM; in the data active = activity change below about -30%; note: % is set by controls: 0 for no effect and ±100 for the full control effect
Target sequence (P21728 whole entry, looked up): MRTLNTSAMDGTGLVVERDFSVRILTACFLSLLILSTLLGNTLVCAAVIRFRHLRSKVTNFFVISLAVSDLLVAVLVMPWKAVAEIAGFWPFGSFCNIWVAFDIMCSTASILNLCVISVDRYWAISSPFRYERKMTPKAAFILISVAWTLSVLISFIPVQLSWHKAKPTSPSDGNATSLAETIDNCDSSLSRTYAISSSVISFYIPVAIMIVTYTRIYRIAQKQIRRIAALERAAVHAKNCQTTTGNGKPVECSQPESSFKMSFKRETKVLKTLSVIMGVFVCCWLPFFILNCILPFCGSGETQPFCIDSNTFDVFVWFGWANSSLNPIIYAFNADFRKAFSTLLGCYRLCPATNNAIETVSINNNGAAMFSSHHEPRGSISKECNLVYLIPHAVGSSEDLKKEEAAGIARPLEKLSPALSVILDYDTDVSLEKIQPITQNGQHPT
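Cells carrying a force-coupled, tetracycline-inducible human D1 receptor report calcium flux. Each well gets a 10 s baseline, compound with 180 s monitoring, then an EC80 dopamine stimulus with a second 180 s kinetic read.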
TRHR PAM: qHTS for Small Molecule Agonists and Allosteric Enhancers of Human TRH Receptor: Primary Screen for Enhancers; TRHR cells, fluo-8 calcium fluorescence, EC20 TRH enhancement; hit rate 0.66% among 360,000; enhancement, % at 2 µM; in the data active = enhancement above about 30%; note: 0% is about no effect
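Enhancer read-out: after compound pinning and an initial kinetic agonist-mode read, an EC20 of TRH (10 nM final) was injected and fluo-8 calcium signal (Ex 480/Em 530) followed at 1 s/cycle for 100 cycles in TRHR-expressing cells.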
D1 potentiator: Potentiators of Human D1 Dopamine Receptor: qHTS; D(1A) dopamine receptor (Homo sapiens), P21728; HEK293 TREx D1 cells, calcium flux, dopamine EC20 potentiation; potentiation, % at 10 µM; hit rate 0.036% among 360,000; in the data active = potentiation above about 30%; note: 0% is about no effect
D1 agonist: Allosteric Agonists of the Human D1 Dopamine Receptor: qHTS. D(1A) dopamine receptor (Homo sapiens), P21728. HEK293 T-REx D1 cells, calcium flux, agonist mode. activation, % at 2 µM. hit rate 1% among 360,000; note: 0% is about no effect
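Tetracycline-induced HEK293 TREx D1 cells, force-coupled to calcium signalling, were dye-loaded with a no-wash calcium kit. Compound was pin-added after a 10 s baseline. Fluorescence was read kinetically at 1 cycle/s for 180 s, with calcium rises flagged as agonism.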
TRHR ag: qHTS for Small Molecule Agonists and Allosteric Enhancers of Human TRH Receptor: Primary Screen for Agonists. Thyrotropin-releasing hormone receptor (Homo sapiens), P34981. activation, % at 2 µM. AID 493084, 2011. hit rate 0.18% among 360,000. TRHR cells, calcium flux fluo-8, FDSS agonist mode; note: 0% is about no effect
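Read-out: compound-evoked intracellular calcium rise in TRHR cells, fluo-8 dye, kinetic FDSS fluorescence at 1 s/cycle following a 10-cycle baseline. Cells cultured overnight before dye loading (30 min–1.5 h, RT).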
* hit, by the source's call; . = no result given; ! = not confirmed by another sample. Cut-off read from the data, not from the text of the source, unless noted: active = activation above about 30%; inactive = the rest.

SMILES | D1 antag | TRHR PAM | D1 potentiator | D1 agonist | TRHR ag
Cc1nc(-c2cccc(NC(=O)COc3ccc(Cl)cc3)c2)cs1 | -44* | -3 | -17 | 14 | 0
CCCCc1cc(=O)oc2cc(OCC(=O)NCc3ccccn3)ccc12 | -42* | 3 | 1 | 3 | -1
COc1cccc2sc(N3CCN(C(=O)CCS(=O)(=O)c4ccc(F)cc4)CC3)nc12 | . | -7 | -2 | 7 | 0
CCCCC(CC)c1nnc(NC(=O)c2cccs2)s1 (stereo unspecified) | 7 | 2 | -4 | 17 | -1
Cc1ccc(S(=O)(=O)c2nnn(-c3ccc(F)c(Cl)c3)c2N)cc1 | -23 | 10 | 2 | 76* | 5
COC(=O)c1scc(C#N)c1N/N=C(\C#N)S(=O)(=O)c1ccc(Cl)cc1 | -32* | -25 | -5 | 18 | 0
CC(C)NC(=O)c1sc2nc3c(c(-c4cccs4)c2c1N)CN(C)CC3 | -23 | 11 | -3 | 2 | -1
CCOC(=O)C(=CNc1cccc(N)n1)C(=O)OCC | -23 | 1 | -6 | 1 | 0
Cc1ccc(NC(=O)N(Cc2cc3cc(C)cc(C)c3[nH]c2=O)CC2COCCO2)cc1 (stereo unspecified) | -3 | 0 | 1 | -1 | -1
Cc1ccc(NC(=O)CC(NC(=O)c2ccccc2Cl)c2ccccc2)nc1 (stereo unspecified) | -30* | -3 | . | 7 | 0
Cc1ccc(/C=C2\SC(=S)N(NS(=O)(=O)c3ccc(C)cc3)C2=O)cc1 | 2 | -4 | -7 | -3 | -1
Cc1cccc(N(C(=O)c2nsc(Cl)c2Cl)C(C(=O)NC2CCCC2)c2ccc(O)cc2)c1C (stereo unspecified) | -40* | -6 | -8 | 6 | 0
CCOC(=O)c1cc(C)sc1/N=C/C1C(=O)CC(C)(C)CC1=O | -6 | -3 | -8 | -2 | 0
O=C(Nc1ccccc1F)C(Cc1ccccc1)N1Cc2ccccc2C1=O (stereo unspecified) | 7 | 12 | -1 | 0 | 0
CSc1cccc(NC(=O)C(c2ccccc2)N2Cc3ccccc3C2=O)c1 (stereo unspecified) | -9 | -5 | 7 | 2 | 1
O=C(Nc1ccc2c(c1)oc1ccccc12)c1cccnc1 | -55* | -21 | -12 | 3 | 0
CC1Cc2cc(S(=O)(=O)NCc3ccccc3Cl)ccc2N1C(=O)C1CCC1 (stereo unspecified) | -80* | 3 | -4 | 5 | 0
Cc1ccccc1-n1c(=O)c2ccccc2n(CC(=O)NCc2ccco2)c1=O | -8 | 4 | -3 | 2 | 1
Cn1c(CN2CCN(C(=O)c3ccccc3)CC2)nc2cc([N+](=O)[O-])ccc21 | -20 | -2 | 3 | 0 | 0
CCc1ccc(NC(=O)CSCc2nc(N)nc(Nc3ccccc3CC)n2)cc1 | -36* | -4 | 0 | -1 | -1
O=C(COC(=O)c1cc(=O)[nH]c2ccccc12)Nc1nccs1 | -25 | 27 | -4 | 1 | 0
CCN(Cc1ccccc1)S(=O)(=O)c1ccc2c(c1)NC(=O)CS2 | -36* | -4 | -6 | 8 | 0
NC(=O)c1ccc(SCC(=O)OCC(=O)N2CCCC2=O)c([N+](=O)[O-])c1 | -43* | 0 | -1 | 1 | 0
Cc1c(C(=O)N2CCN(S(=O)(=O)c3ccc(F)cc3)CC2)oc2ccccc12 | -2 | -8 | -7 | 3 | 0
Cc1cc(OCCn2ccnc2)cc(C(C)C)c1 | -20 | -3 | 2 | 2 | -1
SMILES | D1 antag | TRHR PAM | D1 potentiator | D1 agonist | TRHR ag
Cc1cc(C(=O)NC2CCCc3c2cnn3-c2cccc(C)c2C)no1 (stereo unspecified) | -38* | -4 | -6 | 5 | 0
CCN(CCNc1ccc(Cl)cc1[N+](=O)[O-])C(=O)c1cc([N+](=O)[O-])c(N(C)C)cc1OC | -80* | -9 | -7 | 3 | -1
CCN(CC(=O)Nc1ccc(OC)cc1)C(=O)c1ccccc1Sc1ccccc1C#N | -26 | -6 | -1 | 1 | -1
CCN(CC)CCNC(=O)C1CCN(c2cc(C)nc3c(-c4ccc(Cl)cc4)c(C)nn23)CC1 | -13 | 10 | -6 | 11 | 0
CCc1ccc(Sc2cc(C(=O)NCc3ccccc3OC)c3ccccc3n2)cc1 | -6 | 1 | -2 | 5 | 1
O=C(Cc1nc2ccccc2[nH]1)N/N=C/c1ccccc1 | 9 | -3 | -2 | 3 | 1
S=C(NC1CCCC1)N1CCN(c2ccc(Cl)cc2)CC1 | -46* | 0 | -5 | 5 | 0
Cc1ccc(-n2nc3c(=O)n(C(C)C(=O)NCc4ccco4)nc(C)c3c2C)cc1 (stereo unspecified) | -35*! | 0 | -4 | 0 | -1
COC(=O)CN1C(=O)S/C(=C/c2ccc(N3CCCCC3)o2)C1=O | 7 | 20 | 6 | 57* | 56*
O=C(NC1CCCC1)c1cc2cc(Br)ccc2o1 | -78* | 6 | -15 | 4 | -1
O=S(=O)(c1ccc(OC(F)(F)F)cc1)N1CCCC(c2ccccc2)C1 (stereo unspecified) | -34* | -14 | 11 | 18 | 4
CSc1ccc(/C=N/Nc2nc(C)cc(=O)[nH]2)cc1 | -30* | -5 | -11 | 4 | 0
O=C(Oc1ccc(OC(=O)C2CCC2)cc1)C1CCC1 | -36* | -1 | 0 | 2 | 0
CC(=O)c1ccc(NC(=O)c2ccc3c(c2)N(Cc2cccc(Cl)c2)C(=O)c2ccccc2S3(=O)=O)cc1 | -7 | 30* | -2 | 6 | 1
CC(C)(O)C#Cc1ccc(CN2CCN(CCc3ccccc3)C(CCO)C2)s1 (stereo unspecified) | -37* | 6 | -7 | 10 | -3
O=[N+]([O-])c1ccc(Oc2ccc(S(=O)(=O)N3CCOCC3)cc2)cc1 | -42* | 7 | . | 17 | -1
O=S(=O)(Nc1ccc(OC(F)(F)F)cc1)c1ccc(N2CCCCS2(=O)=O)cc1 | -19 | 10 | 1 | 29 | 2
Cc1ccc(NC(=O)CCCCCN2C(=O)c3ccccc3C2=O)nc1 | -32* | 2 | -9 | 1 | 0
Cn1c(C(=O)NN)cc2cc(Oc3ccccc3)ccc21 | -46* | -1 | -5 | 5 | 0
COc1ccc(C(=O)N2CCN(C)C(=O)[C@@H]2C)cc1OC1CCN(C(C)=O)CC1 | -5 | 2 | -1 | 1 | 1
Cc1ccn2c(Nc3ccc4c(c3)OCCO4)c(-c3ccc(N(C)C)cc3)nc2c1 | 4 | 7 | -4 | 0 | 0
